SARS PLP yeast: qHTS of Yeast-based Assay for SARS-CoV PLP; S. cerevisiae expressing SARS-CoV PLpro, growth rescue; Potency, µM (titrated, usually from 32.9 µM), for inactives: top-dose activity, positive = growth rescue, hits mostly activators; 0.19% of 330,000 active; calls by dose curve; note: 0% is about no effect; nearly all actives have a fitted effect of over 55% in size
NS1 function inh: qHTS Assay for Inhibitors of Influenza NS1 Protein Function; Potency, µM (doses to about 46.1 µM), without a hit: at the top dose activity, positive = more growth; 0.4% of 270,000 active; calls by dose curve; note: actives are rising curves; nearly all actives have a fitted effect of over 50% in size
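Compounds were scored for reversing the slow growth caused by influenza A NS1 in S. cerevisiae, measured by optical density at 600 nm. Assay medium contained 2% galactose at pH 6.0; NS1-free yeast of the same strain were the positive control.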
Pf growth 48h: Primary qHTS for delayed death inhibitors of the malarial parasite plastid, 48 hour incubation; P. falciparum luciferase growth in erythrocytes, 48 h; Potency, µM (series often up to 28.7 µM), without a hit: at the top dose activity change, negative = inhibition, hits mostly inhibitors; 5.9% of 310,000 active; note: % is set by controls: 0 for no effect and ±100 for the full control effect
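Growth was read as firefly luciferase luminescence after a 48 h, 37 C, 5% CO2 exposure of compounds to reporter-bearing P. falciparum cultures (0.1% parasitemia, 2% hematocrit final) in Albumax-supplemented RPMI 1640.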
RE007 growth inh: qHTS Assay for Inhibitors of the HIV-1 protein Vpr; S. pombe RE007 Vpr strain, BacTiter-Glo ATP luminescence, 24 h; Potency, µM (doses to about 92.2 µM), without a hit: at the top dose activity change, negative = less growth, usual class: inhibitors; 0.21% of 360,000 active; AID 651644, 2012; active = well fitted falling curve with a large enough effect; inconclusive = small, poorly fitted or top-dose-only effect; inactive = no such curve, though single readings can be large or run the other way; note: % is set by controls: 0 for no effect and ±100 for the full control effect; nearly all actives have a fitted effect of over 50% in size
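Fission yeast RE007 carrying one integrated HIV-1 vpr copy, seeded at OD 0.01 in PMG+AL medium with 23 nL pinned compound. Grown 24 h at 30 degrees; viability read by BacTiter-Glo luminescence after 5 min.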
Pf growth 96h: Primary qHTS for delayed death inhibitors of the malarial parasite plastid, 96 hour incubation; P. falciparum luciferase reporter growth, 96 h; Potency, µM (highest dose often 28.7 µM), inactives show at the highest dose activity change, negative = inhibition, usual class: inhibitors; 6.9% of 320,000 active; note: % is set by controls: 0 for no effect and ±100 for the full control effect
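Readout is luminescence from an integrated firefly luciferase in P. falciparum. Red cells, 2% hematocrit and 0.05% parasitemia final, were cultured with compound through two parasite generations (96 hours) at 37 C, 5% CO2.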
The depositor's hits bear a star; u = inconclusive; x = no result given; ! = a repeat was not active. Most compounds without a hit are left out; they make up all but 9.5% or so of the library. Unless noted, calls come from the whole dose curve; as a rule, active = well fitted inhibition curve with a large enough effect; inconclusive = small, poorly fitted or top-dose-only effect, or another doubt; inactive = no such curve, though single readings can be large or run the other way. Potency is the fitted concentration of half-maximal effect.

SMILES | SARS PLP yeast | NS1 function inh | Pf growth 48h | RE007 growth inh | Pf growth 96h
CCC1=Nc2cc(C(=O)NCCN3CCCC3)ccc2Sc2ccccc21 | 6% | 20% | u | 2% | 2.3µM*
COC(C)(C)CCCC(C)C/C=C/C(C)=C/C(=O)OC(C)C (stereo not given) | -5% | x | u | -7% | 15µM*!
CCOc1cccc(CNCCO)c1OCc1ccc(Cl)cc1 | 13% | -4% | u | 23% | u
Cc1ccc(N2C(=O)CC(N3CCN(c4ccc(F)cc4)CC3)C2=O)c(C)c1 (stereo not given) | -6% | 15% | 0% | -24% | 0%
C=CCc1cc(/C=N/NC(=O)CSc2nnc(CCCc3ccc(OC)cc3)o2)cc(OC)c1O | 11% | 0% | x | -9% | 0.059µM*
Cc1cc(-c2nc3ncccc3o2)ccc1NC(=O)CC(C)C | 18% | -44% | 8% | 11% | 4.1µM*
COC(=O)CNC(=O)c1cn(-c2ccc(C)c(C)c2)c(=O)c2ccccc12 | 0% | -3% | u | 2% | 32%
Cc1ccc(C(=O)O/N=C(\N)Cc2cccc3ccccc23)cc1 | -10% | -40% | 1.9µM* | -12% | 22%
CC(c1ccc(F)cc1)n1c(Cn2ncc3ccccc3c2=O)n[nH]c1=S (stereo not given) | 1% | -1% | -8% | 18% | u
O=C(CC1COc2ccccc2O1)NCc1ccccc1 (stereo not given) | -6% | -1% | -11% | 3% | x
Cc1cccc(C(=O)NC2CCN(CC(=O)NCc3ccccc3F)CC2)c1 | 7% | -3% | u | -1% | 4%
CCc1nc2ccc(C(=O)Nc3cccc(OCC(=O)N(C)C)c3)cn2c1N(C)Cc1cc2ccccc2s1 | x | x | x | -11% | x
CCCNC(=O)N1[C@H]2CC[C@@H]1C(C(=O)OC)=C(c1ccc(OC)c(OC)c1)C2 | -5% | x | -8% | -24% | 0%
COC(=O)c1ccccc1Oc1ccc(NC(=O)CCCl)cc1 | -11% | x | -12% | 23% | -13%
CCCc1noc2c1/C(=N\O)CC(c1ccccc1)C2 (stereo not given) | -2% | 8% | 9.3µM* | -10% | u
CCOC(=O)C1=CCC(c2ccc(C#N)cc2)N(S(=O)(=O)c2ccc(C)cc2)C1 (stereo not given) | x | x | x | -12% | x
COc1cccc(CNCc2ccccc2OC)c1 | -2% | 5% | 35% | -3% | -14%
